Values joined by “and” are separate entries in the source; they are usually repeats but may differ in a detail not shown here. Equal entries are not always repeated. The whole screen tested about 5,500 compounds, of which about 2,000 (36%) were called active. Roughly 18% stayed inconclusive and do not appear here. Cut-off read from the data, not from the text of the source: active = normalized growth mostly below about 0.91 (no sharp cut-off); inconclusive = no clear call, values can overlap the other calls; inactive = mostly above about 0.92. The list shows a part of the results.
Test: chemical genetic growth profiling, strain panel (AID 1159580);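 note: tested at 20 µM; growth read once vehicle control cultures reached saturation at 30 °C; 1 = growth at the plate median or of vehicle wells; lower values mean less growth of the strain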
Settings: S. cerevisiae deletion strains, growth OD

Measured: normalized growth

COC(=O)/C(=C1\OC(=O)C(c2ccccc2)=C1O)c1ccccc1
inactive: locus YAL013W, strain DEP1, active compounds read low 1.01 | locus YAL021C, strain ccr4, active compounds read low 0.979 | locus YAL026C, strain drs2, active compounds read low 0.979 | locus YAL030W, strain snc1, active compounds read low 0.981 | locus YBL061C, strain skt5, active compounds read low 0.977 | locus YBR009C, strain hhf1, active compounds read low 1 | locus YBR021W, strain FUR4, active compounds read low 0.963 | locus YBR023C, strain chs3, active compounds read low 0.976 | locus YBR171W, strain sec66, active compounds read low 0.987 | locus YBR229C, strain ROT2, active compounds read low 0.993 | locus YBR231C, strain swc5, active compounds read low 0.985 | locus YBR279W, strain paf1, active compounds read low 0.984 | locus YCL011C, strain gbp2, active compounds read low 0.979 | locus YCL016C, strain dcc1, active compounds read low 0.981 | locus YCL029C, strain bik1, active compounds read low 0.987 | locus YCL061C, strain MRC1, active compounds read low 0.966 | locus YCL069W, strain vba3, active compounds read low 0.968 | locus YCR088W, strain abp1, active compounds read low 0.962 | locus YDL005C, strain med2, active compounds read low 0.974 | locus YDL035C, strain GPR1, active compounds read low 1 | locus YDL040C, strain nat1, active compounds read low 0.969 | locus YDL074C, strain BRE1, active compounds read low 1.03 | locus YDL101C, strain DUN1, active compounds read low 1.01 | locus YDL134C, strain PPH21, active compounds read low 0.998 | locus YDL185W, strain tfp1, active compounds read low 0.987 | locus YDL192W, strain arf1, active compounds read low 1 | locus YDR001C, strain nth1, active compounds read low 0.958 | locus YDR069C, strain doa4, active compounds read low 1.01 | locus YDR101C, strain arx1, active compounds read low 1 | locus YDR137W, strain rgp1, active compounds read low 0.967 | locus YDR150W, strain NUM1, active compounds read low 0.987 | locus YDR159W, strain sac3, active compounds read low 0.974 | locus YDR162C, strain NBP2, active compounds read low 1.02 | locus YDR195W, strain ref2 0.943 | locus YDR297W, strain sur2, active compounds read low 0.977 | locus YDR318W, strain mcm21, active compounds read low 0.986 | locus YDR334W, strain swr1, active compounds read low 0.971 | locus YDR335W, strain msn5, active compounds read low 0.982 | locus YDR388W, active compounds read low 0.993 | locus YDR392W, strain spt3, active compounds read low 0.972 | locus YDR502C, strain sam2, active compounds read low 1.01 | locus YEL003W, strain gim4, active compounds read low 0.985 | locus YEL037C, strain rad23, active compounds read low 0.973 | locus YEL061C, strain CIN8 (second series), active compounds read low 0.964 | locus YEL061C, strain CIN8, active compounds read low 0.984 | locus YER015W, strain faa2, active compounds read low 0.967 | locus YER016W, strain bim1, active compounds read low 0.984 | locus YER110C, active compounds read low 0.997 | locus YER111C, strain swi4, active compounds read low 0.976 | locus YER155C, strain BEM2 (second series), active compounds read low 1 | locus YER155C, strain BEM2, active compounds read low 0.994 | locus YER167W, strain BCK2, active compounds read low 0.999 | locus YFR010W, strain ubp6, active compounds read low 0.991 | locus YGL078C, strain dbp3, active compounds read low 0.993 | locus YGL086W, strain mad1, active compounds read low 1.01 | locus YGL167C, strain pmr1, active compounds read low 0.951 | locus YGL173C, strain kem1, active compounds read low 0.993 | locus YGL227W, strain vid30, active compounds read low 0.977 | locus YGL240W, strain doc1, active compounds read low 1.02 | locus YGL248W, strain PDE1, active compounds read low 1 | locus YGL253W, strain hxk2, active compounds read low 0.968 | locus YGR078C, strain PAC10, active compounds read low 1.03 | locus YGR135W, strain pre9, active compounds read low 0.995 | locus YGR229C, strain SMI1, active compounds read low 0.98 | locus YGR252W, strain gcn5, active compounds read low 0.984 | locus YHR013C, strain ard1, active compounds read low 0.963 | locus YHR027C, strain rpn1, active compounds read low 0.976 | locus YHR030C, strain SLT2, active compounds read low 0.99 and 0.914 | locus YHR079C, strain IRE1 (second series), active compounds read low 0.991 | locus YHR079C, strain IRE1, active compounds read low 0.912 | locus YHR094C, strain hxt1, active compounds read low 0.989 | locus YHR129C, strain ARP1, active compounds read low 0.989 | locus YHR142W, strain chs7, active compounds read low 0.93 | locus YHR200W, strain rpn10, active compounds read low 0.988 | locus YIL066C, strain RNR3, active compounds read low 1.01 | locus YIL073C, strain SPO22, active compounds read low 1.05 | locus YIL125W, strain kgd1, active compounds read low 0.974 | locus YIR030C, strain dcg1, active compounds read low 0.998 | locus YJL092W, strain hpr5, active compounds read low 0.959 | locus YJL095W, strain BCK1 (second series), active compounds read low 0.973 | locus YJL095W, strain BCK1, active compounds read low 1.05 and 0.936 | locus YJL115W, strain asf1, active compounds read low 0.974 | locus YJL129C, strain trk1, active compounds read low 0.917 | locus YJL134W, strain LCB3, active compounds read low 0.991 | locus YJL154C, strain vps35, active compounds read low 0.957 | locus YJL164C, strain tpk1, active compounds read low 0.986 | locus YJL166W, strain qcr8, active compounds read low 0.993 | locus YJL168C, strain set2, active compounds read low 0.996 | locus YJL187C, strain SWE1 (second series), active compounds read low 1.04

Reference: PubChem BioAssay AID1159580 (chemical genetic matrix, 2015)
